Changes are numbered by the printed parent chain.
Tests used:
Assay in all cases: PBM; 200 nM protein, PBS
Conditions in all cases: dsDNA, one strand shown
[1] = target: CRX (Homo sapiens, UniProt O43186 26-111)
[2] = target: CRX (Homo sapiens, UniProt O43186 26-111, E42D)
[3] = target: CRX (Homo sapiens, UniProt O43186 26-111, R41L)
[4] = target: NKX2-5 (Homo sapiens, UniProt P52952 125-210)
[5] = target: T1, NKX2-4 (Homo sapiens, UniProt Q9H2Z4 175-261, P217L)
T1 sequence: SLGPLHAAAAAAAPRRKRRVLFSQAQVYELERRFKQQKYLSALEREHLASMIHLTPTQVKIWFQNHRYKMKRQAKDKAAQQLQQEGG

[6] = target: HOXA4 (Homo sapiens, UniProt Q00056 201-287, W262R)
[7] = target: T2, NKX2-4 (Homo sapiens, UniProt Q9H2Z4 175-261, T231S)
T2 sequence: T1 sequence with L43P, T57S

[8] = target: T3, NKX2-4 (Homo sapiens, UniProt Q9H2Z4 175-261)
T3 sequence: T1 sequence with L43P

[9] = target: HOXA4 (Homo sapiens, UniProt Q00056 201-287, R217L)
[10] = target: HOXA4 (Homo sapiens, UniProt Q00056 201-287)
[11] = target: T4, NKX2-4 (Homo sapiens, UniProt Q9H2Z4 175-261, R246Q)
T4 sequence: T1 sequence with L43P, R72Q

[12] = target: HOXA4 (Homo sapiens, UniProt Q00056 201-287, W262F)
[13] = target: PITX2 (Homo sapiens, UniProt Q99697 72-157)
[14] = target: HOXB9 (Homo sapiens, UniProt P17482 171-250, T197M)
[15] = target: HOXB9 (Homo sapiens, UniProt P17482 171-250)
[16] = target: HOXB9 (Homo sapiens, UniProt P17482 171-250, R186Q)
[17] = target: HOXD13 (Homo sapiens, UniProt P35453 263-343, T313R)
[18] = target: HOXD13 (Homo sapiens, UniProt P35453 263-343)
[19] = target: HOXD13 (Homo sapiens, UniProt P35453 263-343, T313A)
Chain of HOXD13 (Homo sapiens, UniProt P35453 263-343, T313A) (P35453 263-343 T313A): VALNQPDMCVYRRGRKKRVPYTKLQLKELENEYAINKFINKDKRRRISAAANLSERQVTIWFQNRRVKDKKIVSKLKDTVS

Chain of CRX (Homo sapiens, UniProt O43186 26-111, R41L) (O43186 26-111 R41L): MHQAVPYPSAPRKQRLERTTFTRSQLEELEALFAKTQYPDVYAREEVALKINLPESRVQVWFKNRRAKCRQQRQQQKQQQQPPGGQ
Chain of CRX (Homo sapiens, UniProt O43186 26-111) (O43186 26-111): as the sequence (O43186 26-111 R41L) above, with L16R counted along it
Chain of CRX (Homo sapiens, UniProt O43186 26-111, E42D) (O43186 26-111 E42D): as the sequence (O43186 26-111 R41L) above, with L16R, E17D counted along it
Chain of HOXB9 (Homo sapiens, UniProt P17482 171-250, T197M) (P17482 171-250 T197M): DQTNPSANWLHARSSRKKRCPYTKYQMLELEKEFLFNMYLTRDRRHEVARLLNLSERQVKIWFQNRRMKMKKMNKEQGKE
Chain of HOXB9 (Homo sapiens, UniProt P17482 171-250, R186Q) (P17482 171-250 R186Q): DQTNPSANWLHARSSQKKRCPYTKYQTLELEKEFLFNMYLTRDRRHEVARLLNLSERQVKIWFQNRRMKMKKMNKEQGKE
Chain of HOXB9 (Homo sapiens, UniProt P17482 171-250) (P17482 171-250): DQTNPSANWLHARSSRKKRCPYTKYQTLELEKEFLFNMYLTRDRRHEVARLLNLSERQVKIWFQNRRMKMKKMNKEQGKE
Chain of HOXA4 (Homo sapiens, UniProt Q00056 201-287) (Q00056 201-287): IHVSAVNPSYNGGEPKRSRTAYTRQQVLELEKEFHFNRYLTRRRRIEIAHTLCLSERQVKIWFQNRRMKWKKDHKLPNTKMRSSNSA
Chain of NKX2-5 (P52952 125-210): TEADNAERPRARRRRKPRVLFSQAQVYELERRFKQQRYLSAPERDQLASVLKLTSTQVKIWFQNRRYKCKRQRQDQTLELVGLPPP
Chain of HOXD13 (Homo sapiens, UniProt P35453 263-343, T313R) (P35453 263-343 T313R): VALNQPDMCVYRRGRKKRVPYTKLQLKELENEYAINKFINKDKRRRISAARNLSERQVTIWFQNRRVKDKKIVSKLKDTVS
Chain of HOXD13 (Homo sapiens, UniProt P35453 263-343) (P35453 263-343): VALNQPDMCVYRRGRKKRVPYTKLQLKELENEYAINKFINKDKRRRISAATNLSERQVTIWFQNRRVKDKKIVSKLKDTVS
Chain of HOXA4 (Homo sapiens, UniProt Q00056 201-287, R217L) (Q00056 201-287 R217L): as the sequence (Q00056 201-287) above, with R17L counted along it
Chain of HOXA4 (Homo sapiens, UniProt Q00056 201-287, W262R) (Q00056 201-287 W262R): as the sequence (Q00056 201-287) above, with W62R counted along it
Chain of HOXA4 (Homo sapiens, UniProt Q00056 201-287, W262F) (Q00056 201-287 W262F): as the sequence (Q00056 201-287) above, with W62F counted along it

What does the source list for GGTGCTTA?
binding signal [1]: 11 upbm affinity estimate (log intensity, higher = more binding, comparable within an allelic series); binding signal [2]: 10.9 upbm affinity estimate (log intensity, higher = more binding, comparable within an allelic series); binding signal [3]: 10.4 upbm affinity estimate (log intensity, higher = more binding, comparable within an allelic series); binding signal [4]: 10.4 upbm affinity estimate (log intensity, higher = more binding, comparable within an allelic series)

Which results are given for CAGTCCCG?
binding signal [5]: 9.58 upbm affinity estimate (log intensity, higher = more binding, comparable within an allelic series); binding signal [6]: 9.96 upbm affinity estimate (log intensity, higher = more binding, comparable within an allelic series); binding signal [7]: 9.49 upbm affinity estimate (log intensity, higher = more binding, comparable within an allelic series); binding signal [8]: 9.67 upbm affinity estimate (log intensity, higher = more binding, comparable within an allelic series); binding signal [9]: 9.95 upbm affinity estimate (log intensity, higher = more binding, comparable within an allelic series); binding signal [10]: 9.91 upbm affinity estimate (log intensity, higher = more binding, comparable within an allelic series); binding signal [11]: 9.57 upbm affinity estimate (log intensity, higher = more binding, comparable within an allelic series); binding signal [12]: 10 upbm affinity estimate (log intensity, higher = more binding, comparable within an allelic series)

How did the binding signal [1] turn out when AGATTAAC was run?
Its binding signal is 12.9 upbm affinity estimate (log intensity, higher = more binding, comparable within an allelic series).

And the binding signal [13]?
The binding signal was 12.7 upbm affinity estimate (log intensity, higher = more binding, comparable within an allelic series).

What about the binding signal [3] of the same sequence?
Its binding signal is 12.6 upbm affinity estimate (log intensity, higher = more binding, comparable within an allelic series).

Which binding signal [5] does the source give for AGAGGGCC here?
Its binding signal is 11.7 upbm affinity estimate (log intensity, higher = more binding, comparable within an allelic series).

And the binding signal [14]?
The binding signal was 8.51 upbm affinity estimate (log intensity, higher = more binding, comparable within an allelic series).

And the binding signal [7]?
Its binding signal is 12 upbm affinity estimate (log intensity, higher = more binding, comparable within an allelic series).

And the binding signal [8]?
The binding signal was 11.7 upbm affinity estimate (log intensity, higher = more binding, comparable within an allelic series).

And the binding signal [15]?
The binding signal was 8.69 upbm affinity estimate (log intensity, higher = more binding, comparable within an allelic series).

And the binding signal [11]?
The binding signal was 11.9 upbm affinity estimate (log intensity, higher = more binding, comparable within an allelic series).

What about the binding signal [16] of the same sequence?
Its binding signal is 8.57 upbm affinity estimate (log intensity, higher = more binding, comparable within an allelic series).

For CGCTAATC, which binding signal [1] is on record?
The binding signal was 12.8 upbm affinity estimate (log intensity, higher = more binding, comparable within an allelic series).

What about the binding signal [13] of the same sequence?
Its binding signal is 12.2 upbm affinity estimate (log intensity, higher = more binding, comparable within an allelic series).

What about the binding signal [3] of the same sequence?
The binding signal was 12.3 upbm affinity estimate (log intensity, higher = more binding, comparable within an allelic series).

Which binding signal [5] does the source give for GCGCCGCC here?
The binding signal was 9.93 upbm affinity estimate (log intensity, higher = more binding, comparable within an allelic series).

What about the binding signal [14] of the same sequence?
Its binding signal is 8.49 upbm affinity estimate (log intensity, higher = more binding, comparable within an allelic series).

And the binding signal [7]?
Its binding signal is 9.45 upbm affinity estimate (log intensity, higher = more binding, comparable within an allelic series).

And the binding signal [8]?
Its binding signal is 9.72 upbm affinity estimate (log intensity, higher = more binding, comparable within an allelic series).

What about the binding signal [15] of the same sequence?
Its binding signal is 8.66 upbm affinity estimate (log intensity, higher = more binding, comparable within an allelic series).

And the binding signal [17]?
The binding signal was 9.49 upbm affinity estimate (log intensity, higher = more binding, comparable within an allelic series).

And the binding signal [18]?
The binding signal was 9.76 upbm affinity estimate (log intensity, higher = more binding, comparable within an allelic series).

And the binding signal [11]?
Its binding signal is 9.62 upbm affinity estimate (log intensity, higher = more binding, comparable within an allelic series).

And the binding signal [19]?
The binding signal was 9.79 upbm affinity estimate (log intensity, higher = more binding, comparable within an allelic series).

And the binding signal [16]?
The binding signal was 8.63 upbm affinity estimate (log intensity, higher = more binding, comparable within an allelic series).

How did the binding signal [1] turn out when TAATCCAA was run?
The binding signal was 13 upbm affinity estimate (log intensity, higher = more binding, comparable within an allelic series).

What about the binding signal [2] of the same sequence?
The binding signal was 13 upbm affinity estimate (log intensity, higher = more binding, comparable within an allelic series).

What about the binding signal [3] of the same sequence?
Its binding signal is 12.8 upbm affinity estimate (log intensity, higher = more binding, comparable within an allelic series).

How did the binding signal [1] turn out when AGATTAGG was run?
Its binding signal is 12.7 upbm affinity estimate (log intensity, higher = more binding, comparable within an allelic series).

What about the binding signal [13] of the same sequence?
The binding signal was 12.3 upbm affinity estimate (log intensity, higher = more binding, comparable within an allelic series).

What about the binding signal [3] of the same sequence?
The binding signal was 12.2 upbm affinity estimate (log intensity, higher = more binding, comparable within an allelic series).

How did the binding signal [1] turn out when AAGGGTGG was run?
Its binding signal is 8.2 upbm affinity estimate (log intensity, higher = more binding, comparable within an allelic series).

And the binding signal [2]?
The binding signal was 8.31 upbm affinity estimate (log intensity, higher = more binding, comparable within an allelic series).

What about the binding signal [3] of the same sequence?
The binding signal was 8.33 upbm affinity estimate (log intensity, higher = more binding, comparable within an allelic series).

For AGGCATAA, which binding signal [1] is on record?
The binding signal was 10.3 upbm affinity estimate (log intensity, higher = more binding, comparable within an allelic series).

What about the binding signal [2] of the same sequence?
Its binding signal is 10.1 upbm affinity estimate (log intensity, higher = more binding, comparable within an allelic series).

And the binding signal [3]?
Its binding signal is 9.78 upbm affinity estimate (log intensity, higher = more binding, comparable within an allelic series).

Which results are given for ACCGCACC?
binding signal [1]: 8.25 upbm affinity estimate (log intensity, higher = more binding, comparable within an allelic series); binding signal [2]: 8.39 upbm affinity estimate (log intensity, higher = more binding, comparable within an allelic series); binding signal [3]: 8.35 upbm affinity estimate (log intensity, higher = more binding, comparable within an allelic series)

Which results are given for GTTTAAAA?
binding signal [1]: 9.91 upbm affinity estimate (log intensity, higher = more binding, comparable within an allelic series); binding signal [2]: 9.79 upbm affinity estimate (log intensity, higher = more binding, comparable within an allelic series); binding signal [3]: 9.59 upbm affinity estimate (log intensity, higher = more binding, comparable within an allelic series)

— paper PMC11006913
